Only some compounds are listed: those with a hit (about 0.5% of all), similar ones and a draw of the others.
E coli growth-1: E. coli V3065 growth inhibition, primary screen, counter-screen for AddAB inhibitor project, absorbance, OD600. 18 h. AID 449728, 2010. inhibition, % at 11.9 µM. 330,000 compounds, 0.27% hits;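 active = inhibition above the campaign's mean inhibition across all tested compounds plus 3 SD, cut at about 9.9% in these data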;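 also: uninfected addAB+ strain grown without phage in ampicillin broth; 0% = DMSO wells and 100% = ciprofloxacin 0.95 µg/ml wells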
AddAB inh: growth inhibition of E. coli expressing H. pylori AddAB, primary screen, AddAB inhibitor project, absorbance | 330,000 compounds, 0.29% hits | inhibition, % at 11.9 µM | AID 435030, 2010; in the data active = inhibition above about 12%;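 also: 0% = vehicle wells of infected cells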
E coli growth-2: E. coli growth inhibition, primary screen, OD600; Escherichia coli growth, 23 h; stronger effect = lower value; OD600 absorbance (test concentration not listed); 330,000 compounds, 0.21% hits;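 active = OD600 absorbance below the run mean of sample wells minus 3.6 SD, in any replicate, cut at about 0.56 in these data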
phage Ecoli inh: growth loss of phage-infected E. coli, primary screen, RecBCD inhibitor project, absorbance, with phage, HTS. 360,000 compounds, 0.26% hits. AID 651602, 2012. inhibition, % at 11.9 µM; in the data active = inhibition above about 11%
Tat transport: E. coli Tat export inhibitors, primary screen, MC4100, TorA-mCherry reporter, fluorescence, single point | inhibition, % at 10 µM | 340,000 compounds, 0.036% hits | AID 488895, 2010;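 active = mean replicate inhibition at least 50% and at least half of replicates individually reaching 50%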;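 also: exported cargo escapes ClpAP degradation while cytoplasmic cargo is degraded and loses fluorescence; 0% = median of neutral control wells and 100% = median of NaSCN control wells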
AddAB confirm: growth loss of phage-infected E. coli expressing H. pylori AddAB, confirmation, AddAB inhibitor project, absorbance, E. coli V3065, T4 phage, triplicate | shares compounds with AddAB inh | OD; T4 phage with gene 2 nonsense mutations | inhibition, % at 11.9 µM | 880 compounds, 64% hits;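 active = mean inhibition above a set limit taken from the earlier primary screen, cut at about 13% in these data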;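 also: higher means less bacterial growth since AddAB block lets phage replicate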
RecBCD counter: growth loss of RecBCD+ E. coli with mutant T4 phage, counter-screen for AddAB inhibitor project, absorbance, V66 E. coli; shares compounds with AddAB inh; OD growth; inhibition, % at 11.9 µM; 880 compounds, 73% hits; AID 488955, 2010;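 active = mean inhibition above the mean of solvent-only control wells plus 3 SD, cut at about 4% in these data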;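 also: optical density read after an 18 h incubation at 37 °C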
bact viab count: bacterial viability inhibition counter-screen, confirmation, counter-screen for AddAB inhibitor project, absorbance | inhibition, % at 11.9 µM | absorbance (AddAB counterscreen) | shares compounds with AddAB inh | 880 compounds, 35% hits; in the data active = inhibition above about 25%
RecBCD conf: growth loss of phage-infected RecBCD+ E. coli, confirmation, RecBCD inhibitor project, absorbance, E. coli V66, T4 gene 2 phage; 890 compounds, 45% hits; shares compounds with phage Ecoli inh; E. coli V66 + T4 2- phage, growth OD; AID 651982, 2013; inhibition, % at 11.9 µM;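 active = mean inhibition over triplicates exceeding the hit threshold derived in the original primary screen, cut at about 11% in these data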
Ecoli viability: E. coli viability inhibition, counter-screen for RecBCD inhibitor project, absorbance, high throughput; absorbance (OD) growth; shares compounds with phage Ecoli inh; 890 compounds, 29% hits; AID 651983, 2013; inhibition, % at 11.9 µM; in the data active = inhibition above about 20%;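 also: E. coli strain V66 grown with compound alone and no phage infection; 0% = bacteria with DMSO vehicle only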
AddAB counter: growth loss of phage-infected AddAB-carrying E. coli, confirmation, counter-screen for RecBCD inhibitor project, absorbance, E. coli V3065, T4 phage; 890 compounds, 45% hits; inhibition, % at 11.9 µM; shares compounds with phage Ecoli inh; AID 651984, 2013; E. coli expressing H. pylori AddAB + T4 phage, OD growth; gene 2 mutant T4, recBCD-deleted host;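 active = mean inhibition above the solvent-only control wells' mean plus 3 SD, cut at about 22% in these data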;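 also: higher means less bacterial growth from phage killing when AddAB is blocked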
* hit, by the source's call; . = no result given.

SMILES	E coli growth-1	AddAB inh	E coli growth-2	phage Ecoli inh	Tat transport	AddAB confirm	RecBCD counter	bact viab count	RecBCD conf	Ecoli viability	AddAB counter
CN1CC2C3C(=O)N(Cc4ccccc4)C(=O)C3[C@](Cc3ccccc3)(C1=O)N2C(=O)c1ccc(Cl)c(Cl)c1 (stereo partly drawn)	.	.	0.68	.	.	.	.	.	.	.	.
COc1cccc(/C=N/Nc2ncnc3scc(-c4ccccc4)c23)c1O	17*	15*	.	11*	0	1	12*	6	2	6	18
COc1ccccc1C(=O)NCC(=O)NN=Cc1ccc2c(c1)OCO2	.	.	0.67	.	.	.	.	.	.	.	.
CCCS(=O)(=O)c1c(S(=O)(=O)CCC)c2c(C)cccn2c1C(N)=O	2	3	0.7	2	2	.	.	.	.	.	.
CCc1nnc(NS(=O)(=O)c2ccc(NC(=S)Nc3ccc(F)cc3)cc2)s1	9	15*	0.65	16*	6	-5	1	-1	3	2	8
O=c1[nH]cnc2c1ncn2[C@@H]1C[C@@H](O)[C@H](CO)O1	-2	2	0.61	1	-13	.	.	.	.	.	.
COc1cccc(/C=N/Nc2ncnc(Cl)c2N)c1O	15*	12*	.	30*	6	21*	29*	18	27*	30*	23*
C[C@H]1[C@H](NC(=O)C(=NOC(C)(C)C(=O)O)c2csc(N)n2)C(=O)N1S(=O)(=O)O	99*	100*	.	100*	-9	100*	99*	101*	98*	99*	101*
Cc1cc(=O)[nH]c(N/N=C/c2ccccn2)n1	13*	18*	.	19*	-10	10	20*	9	7	16	13
CCCCC(=O)NC(c1cccs1)c1cc(Cl)c2cccnc2c1O (stereo not drawn)	18*	16*	0.66	17*	-5	21*	17*	16	11	11	19
Oc1ccccc1C=NNC(=S)NN=Cc1ccccc1O	.	.	0.57	13*	-2	.	.	.	13*	13	38*
CCC(=O)Nc1ccc2nc(C)n(CC(=O)Nc3ccccc3)c(=O)c2c1	-4	-1	0.69	4	0	.	.	.	.	.	.
FC(F)(F)c1cccc(Sc2nc(-c3ccccc3)nnc2C(F)(F)F)c1	1	4	0.71	2	0	.	.	.	.	.	.
Cc1nc2ccccn2c1C(=O)N/N=C/c1ccc([N+](=O)[O-])o1	6	9	.	7	-10	.	.	.	.	.	.
C[C@H]1c2cccc(O)c2C(=O)C2C(=O)C3(O)C(=O)C(C(N)=O)C(=O)[C@@H](N(C)C)[C@@H]3[C@@H](O)[C@@H]21 (stereo partly drawn)	100*	100*	.	98*	148*	100*	100*	101*	99*	100*	101*
CCCNC(=O)c1ccc2c(=O)c(O)c(-c3ccc(C)cc3)[nH]c2c1	25*	23*	.	21*	-12	20*	16*	16	8	11	23*
COC(=O)N/N=C/c1ccc([N+](=O)[O-])o1	79*	97*	.	19*	2	99*	21*	67*	13*	18	103*
O=C1c2ccccc2NC(c2ccc(-c3cccc([N+](=O)[O-])c3)o2)N1O (stereo not drawn)	25*	27*	0.63	22*	-3	21*	20*	17	9	14	12
CCC(=O)N1CCN(c2ccc(NC(=O)c3ccc([N+](=O)[O-])o3)cc2Cl)CC1	.	.	0.65	6	-3	.	.	.	.	.	.
CCC(C)[C@H](N)C(=O)NCC1CCC(C(=O)N[C@@H](Cc2ccccc2)C(=O)O)CC1 (stereo partly drawn)	.	.	0.64	.	.	.	.	.	.	.	.
C[n+]1cccc2c(Br)ccc([O-])c21	-4	1	0.65	2	2	.	.	.	.	.	.
CCC(C)NC(=O)c1cn(CC)c2cc(N3CCN(C)CC3)c(F)cc2c1=O (stereo not drawn)	95*	99*	0.075*	94*	.	100*	99*	100*	99*	99*	100*
O=C(N/N=C/c1ccc([N+](=O)[O-])o1)C1CC1	73*	100*	.	35*	7	99*	23*	71*	12*	17	100*
CCCCC(=O)NC(c1ccccc1OC)c1ccc2cccnc2c1O (stereo not drawn)	33*	32*	0.62	34*	23	30*	28*	27*	21*	25*	32*
Cc1ccc(-c2cc(C(F)(F)F)n3ncc(C(=O)O)c3n2)cc1	.	.	0.76	2	4	.	.	.	.	.	.
SMILES	E coli growth-1	AddAB inh	E coli growth-2	phage Ecoli inh	Tat transport	AddAB confirm	RecBCD counter	bact viab count	RecBCD conf	Ecoli viability	AddAB counter
Nc1nc(=S)c2ncn(C3CCCCC3)c2[nH]1	.	.	0.68	2	-8	.	.	.	.	.	.
CO[C@@]1(NC(=O)C2SC(=C(C(N)=O)C(=O)O)S2)C(=O)N2C(C(=O)O)=C(CSc3nnnn3C)CS[C@@H]21 (stereo partly drawn)	97*	97*	.	100*	-79	101*	101*	101*	103*	105*	103*
CC[C@H]1OC(=O)[C@H](C)[C@@H](O[C@H]2C[C@@](C)(OC)[C@@H](O)[C@H](C)O2)[C@H](C)[C@@H](O[C@@H]2O[C@H](C)C[C@H](N(C)C)[C@H]2O)[C@](C)(O)C[C@@H](C)C(=O)[C@H](C)[C@@H](O)[C@]1(C)O	20*	22*	.	27*	39	45*	17*	18	19*	20*	32*
Cc1ccc(-c2[nH]ncc2C=Nn2c(COc3ccccc3C)nc3ccccc3c2=O)cc1	.	.	0.68	.	.	.	.	.	.	.	.
Cc1cc(C)nc(NS(=O)(=O)c2ccc(N=NN(C)C)cc2)n1	0	3	0.68	1	-12	.	.	.	.	.	.
CCc1ccc(C=Nn2c(COc3ccccc3)n[nH]c2=S)cc1	.	.	0.67	.	.	.	.	.	.	.	.
Oc1ccccc1N=N/C(=N/Nc1ccccc1O)c1ccccc1	1	4	.	1	1	.	.	.	.	.	.
O=C(CSc1ccc(-c2ccccn2)nn1)c1ccccc1	12*	13*	0.6	14*	1	10	11*	10	8	7	24*
